PubChem BioAssay (NCATS)

assay: Cell Proliferation Assay against the TMD8 Cell Line (AID 651645); conditions: TMD8 DLBCL cell line proliferation/viability; at 46.1 µM (top of the series) unless noted;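 further: cells exposed to compound for 48 h before reading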
From the text: One class of targeted therapeutics showing early clinical success in killing of ABC DLBCL lines are small molecule inhibitors of the Bruton tyrosine kinase (BTK) 11.
Prior to any combination assays, using an NCATS developed oncology compound library called the Mechanism of Interrogation Plate (MIPE), two well studied ABC DLBCL lines (TMD8 and HBL1) were screened using a cell viability assay (CellTiterGlo) and a 12-point titration series for each single agent. These initial experiments offered insight into the concentration range that offered the best coverage of activity and non-activity to assure relevant data is generated. In addition to the viability signature associated with this library, we examined the apoptotic response of each agent versus the TMD8 line as judged by caspase 3/7 activation. Activity was assayed at both 8 and 16 hour time-points to gain an appreciation of which agents induced an apoptotic response in a reasonable timeframe from a therapeutic exposure perspective. MIPE was also assayed for single agent viability in a human mesenchymal stem cell (hMSC) line as a surrogate of each library member's potential therapeutic index.
A total of 500 log growing TMD8 cells are seeded per well in 5 uL of a RPMI with glutamine (or Glutamax), without phenol red plus 5% FBS and 1X Pen/Strep into 1536 -solid white high base tissue culture treated Greiner One Bio Plates (789173-F) using a multidrop combi dispenser and a small sterile cassette. Compounds and controls totaling 23nL per well (negative control DMSO and positive control 9.2 uM Bortezomib-final) are immediately added to the plates using a 1536 head pin tool from Kalypsys. The plates are then covered with stainless steel gasket lids from Kalypsys and incubated for 48 hours at 37C under 95% relative humidity with 5% CO2. After 48 hours, the plates are removed and allowed to reach room temperature before 3 uL of Cell Titer Glo reagent (Promega) is added using an Aurora Flying Reagent Dispenser Bioraptor. The plates are then spun at 1000 rpms to remove bubbles and incubated for 15 minutes at room temperature before read on a ViewLux using a luminescent filter with a 10 second exposure. The relative luciferase units are used to calculated percent activity using DMSO as 100% and Bortezomib as 0%.

| SMILES | viability (% of control) |
| --- | --- |
| CCOC(CN1C(=O)[C@](CC(=O)Nc2ccc(C)cc2)(NC(=O)Nc2ccc(C)cc2)c2ccccc21)OCC | 16.8% |
| CN(C)Cc1ccc(-c2nc3cccc4c3n2CCNC4=O)cc1 | 17% |
| CN(C)C1CCN(C(=O)c2ccc(NC(=O)Nc3nc(N4CCOCC4)nc(N4CCOCC4)n3)cc2)CC1 | 2.35% |
| COc1ncc(-c2ccc3nccc(-c4ccnnc4)c3c2)cc1NS(=O)(=O)c1ccc(F)cc1F | 1.53% |
| COc1ccc(C2CC(c3ccccc3)=NN2c2ccc(S(N)(=O)=O)cc2)cc1 (stereo not given) | 13.6% |
| N#Cc1ccc(NC(=O)Nc2ccccc2Br)c2n[nH]nc12 | 12.8% |
| CC(C)[C@H](CO)Nc1nc(Nc2ccc(C(=O)O)c(Cl)c2)c2ncn(C(C)C)c2n1 | 83.7% |
| COc1cc(Nc2ncc(F)c(Nc3ccc4c(n3)NC(=O)C(C)(C)O4)n2)cc(OC)c1OC | 17.5% |
| c1ccc2c(-c3cnn4cc(-c5ccc(N6CCNCC6)cc5)cnc34)ccnc2c1 | 0.905% |
| O=C(CCCCCCC(=O)Nc1ccccc1)NO | 2.92% [at 92.2 µM] |
| Clc1ccc(-c2nc3sccn3c2C=NOCc2ccc(Cl)c(Cl)c2)cc1 | 74.9% |
| CO[C@@H](C(=O)N1Cc2[nH]nc(NC(=O)c3ccc(N4CCN(C)CC4)cc3)c2C1)c1ccccc1 | 3.09% |
| COc1cc2ncnc(Nc3ccc(F)c(Cl)c3)c2cc1OCCCN1CCOCC1 | 50.3% |
| O=c1cc(CN2CCOCC2)occ1OCCCCCSc1ccnc2cc(C(F)(F)F)ccc12 | 6.87% |
| CC(C)(C)c1cc(C(=O)O)c(NC(=O)Nc2ccc3[nH]ncc3c2)s1 | 99.7% |
| CCOc1ccc(Nc2nc(-c3c(C)nc4ccccn34)cs2)cc1 | 5.58% |
| Cc1ccc(F)c(NC(=O)Nc2ccc(-c3cccc4[nH]nc(N)c34)cc2)c1 | 4.9% |
| CC(C)(C)C(=O)Oc1ccc2c(c1)nc(NC(=O)c1cccc([N+](=O)[O-])c1)n2CCCO | 0.179% |
| Cc1nc(N)sc1-c1ccnc(Nc2ccc(N3CCOCC3)cc2)n1 | 4.33% |
| CC(C)(C(=O)NCC(F)(F)C(F)(F)F)C(=O)N[C@@H]1C(=O)Nc2ccccc2-c2ccccc21 | 61.9% |

| SMILES | viability (% of control) |
| --- | --- |
| COc1cc(N2CCC(N3CCN(C)CC3)CC2)ccc1Nc1ncc(Cl)c(Nc2ccccc2S(=O)(=O)C(C)C)n1 | 3.22% |
| COc1cc2nc(-c3ccc(N4CCN(C)CC4)cc3)nc(NCCN3CCOCC3)c2cc1OC | 1.8% |
| O=C(O)c1ccc(-c2cc3cccnc3c(-c3ccc4nonc4c3)n2)cc1 | 111% |
| CC(=O)Nc1ccc([C@H](C)C(=O)Nc2ncc(C(C)C)s2)cc1 | -0.0002% |
| O=C1C(Cl)=C(NCCN2CCOCC2)C(=O)c2ncccc21 | 3.41% |
| O=c1cc(N2CCOCC2)oc2c(-c3cccc4c3sc3ccccc34)cccc12 | 2.51% |
| CC(C)C(=O)Nc1ncc(-c2cc(C(F)F)nn2-c2c(Cl)cccc2Cl)s1 | 9.91% |
| CC(=O)N(C)C1(c2ccccc2)CCN(CCC[C@]2(c3ccc(Cl)c(Cl)c3)CCCN(C(=O)c3ccccc3)C2)CC1 | 1.74% |
| CO[C@H]1C=CC=C(C)C(=O)NC2=CC(=O)C(NCCN(C)C)=C(C[C@@H](C)C[C@H](OC)[C@@H](O)[C@@H](C)C=C(C)[C@@H]1OC(N)=O)C2=O | 3.74% |
| CO[C@H]1C[C@@H]2CC[C@@H](C)[C@@](O)(O2)C(=O)C(=O)N2CCCC[C@@H]2C(=O)O[C@H]([C@H](C)C[C@@H]2CC[C@H](OCCO)[C@H](OC)C2)CC(=O)[C@H](C)C=C(C)[C@@H](O)[C@@H](OC)C(=O)[C@H](C)C[C@H](C)C=CC=CC=C1C | -0.307% |
| CC(C)(C)COc1ccc(-n2cc(C(=O)O)cn2)cc1C#N | 88.1% |
| COc1cccc2c1CCCC2CCCN1CCN(C2CCCCC2)CC1 (stereo not given) | 1.09% |
| O=C(Nc1cc(Cl)cc2c1[nH]c1cnccc12)c1cccnc1 | 1.73% |
| O=C(Nc1ccccc1-c1cn2c(CN3CCNCC3)csc2n1)c1cnc2ccccc2n1 | 2.49% |
| O=C(O)CCC1CCC(c2cc(F)ccc2F)(S(=O)(=O)c2ccc(Cl)cc2)CC1 (stereo not given) | 98.2% |
| O=C(N[C@@H](c1ccccc1)[C@@H]1CCCCN1)c1cccc(C(F)(F)F)c1Cl | 74.3% |
| CC1=C(/C=C/C(C)=C/C=C/C(C)=C/C(=O)Nc2ccc(O)cc2)C(C)(C)CCC1 | 7.34% |
| CN1CCN(CCOc2cc(OC3CCOCC3)c3c(Nc4c(Cl)ccc5c4OCO5)ncnc3c2)CC1 | 17.4% |
| COc1cc2ncnc(-n3nc(-c4ccccn4)nc3N)c2cc1OC | 1.94% |
| OC[C@H]1O[C@@H](n2cnc3c2NC=NC[C@@H]3O)C[C@H]1O | 95.3% |
